This is a sample that favours compounds with a hit; in the whole collection about 1.9% have one here.
HSF1 activator: increases HSF-1 driven luciferase reporter signal | 300,000 tested, 1.7% active | activation, % at 9 µM | AID 504408 | NIH3T3-HGL HSF-1 luciferase reporter, MG132, 8 h; 100% = twice DMSO control signal;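 active means mean replicate activation of at least 50% with a set share of replicates each reaching 50%; inconclusive means only one of those two conditions met; inactive means mean below 50% and too few replicates reaching it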;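 further: 0% = median of the neutral control wells and 100% = twice that signal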
TNF death inh: inhibitors of TNF-alpha induced necroptosis in Jurkat FADD-/- cells; Jurkat FADD-/- TNF necroptosis rescue, ATP luminescence, 24 h; 0 = TNF only, 100 = no-TNF cells; activation (protection from cell death), % at 10 µM; 220,000 tested, 0.068% active;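 active means activation, meaning protection from cell death, of at least 50% relative to plate controls; inactive means activation below 50%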;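 further: necroptosis triggered by 40 ng/mL TNF-alpha added together with compound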
Hsp70 activator: transcriptional activators of Hsp70; HeLa Hsp70 promoter luciferase reporter, luminescence; scaled: vehicle 0, proteasome-inhibitor control 100%; activation, % at 10 µM; 200,000 tested, 0.04% active; AID 1203;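 active means activation above the mean across all tested compounds plus 3 SD, cutoff set per campaign, cut at about 5.5% in these data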;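 further: 100% = MG132 at 30 µM as the positive control and 0% = DMSO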
L929 necroptosis: blocks zVAD induced death of L929 cells. L929 zVAD necroptosis rescue, ATP luminescence, 24 h; with zVAD 60 µM. viability rescue, % at 10 µM. 220,000 tested, 0.38% active;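 active means activation, scaled between plate controls, above about 75%, limit read from the data; inactive means activation under that limit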;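 further: 0% = zVAD with DMSO and 100% = DMSO alone without zVAD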
* = called active by the depositor; u = inconclusive; x = no result given.

SMILES	HSF1 activator	TNF death inh	Hsp70 activator	L929 necroptosis
c1ccc(Nc2nc(-c3ccccc3)ns2)cc1	59*	x	x	x
CN(C)c1cc(-c2ccc(Cl)cc2Cl)oc(=O)c1Cl	18	-1	x	1
COc1ccccc1NC(=O)C(C)OC(=O)/C=C/c1ccc2ccccc2n1 (centres undefined)	63*	x	x	x
O=C(NCCSCc1ccco1)Nc1cccc(Cl)c1	60*	0	0	0
O=C(NCCN1CCN(c2ccccc2)CC1)C1CCN(S(=O)(=O)c2cccc3nsnc23)CC1	12	-1	0	-1
O=[N+]([O-])c1ccccc1/C=C/c1ccc2ccccc2n1	98*	x	x	x
CC/C=C/C(=O)N1CC2(CC(c3cccc(NC(=O)COc4ccc(Cl)cc4)c3)=NO2)C[C@H]1C(N)=O (some centres undefined)	7	-2	x	0
C=C(C)COc1ccc(C2NC(=O)c3ccccc3O2)cc1OCC (centres undefined)	1	x	x	x
CCN(CC)C(=O)CSc1ncnc2sc(C)c(C)c12	52*	0	0	0
CCCCCN(C(=O)CCC(=O)OCC(=O)N(CC)c1ccccc1)c1c(N)n(CCCC)c(=O)[nH]c1=O	58*	x	x	x
Cc1ccc(Cl)cc1N1CCN(C(=O)CN(c2ccccc2)S(=O)(=O)N(C)C)CC1	33	1	0	0
S=C(NCc1ccccc1)NNc1nc2ccccc2[nH]1	10	-2	0	2
c1ccc(SCc2nc3ccccc3[nH]2)cc1	38	4	0	0
FC(F)(F)c1cnc(/C=C/Nc2ccccc2Cl)c(Cl)c1	52*	-3	0	0
CCS(=O)(=O)N1Cc2ccccc2CC1C(=O)N(C)CC(=O)Nc1ccc(F)c(F)c1F (centres undefined)	-16	x	x	x
Cc1ccc2oc(=O)n(CCCOc3ccccc3)c2c1	59*	-4	0	0
Cc1nn(-c2ccccc2)c(Cl)c1/C=N/Nc1nc2ccccc2[nH]1	27	2	0	0
CCOc1ccccc1NC(=S)NCc1ccccc1	2	x	x	x
COc1ccc(Nc2nc(OC)nc(N3CCOCC3)n2)cc1	-6	1	0	13
Cc1cc(=O)c2n(Cc3ccccc3Cl)nc[n+]2[nH]1	91*	3	0	0
C[C@@H](C(=O)NCCc1ccc(F)cc1)N1C(=O)N2CCc3c([nH]c4ccccc34)[C@@]2(C)C1=O	23	x	x	x
Cc1ccc(/C=C(\C#N)C(=O)Nc2ccccn2)o1	60*	0	0	3
COc1ccc(CCNc2oc(COc3ccc(Br)cc3)nc2C#N)cc1OC	56*	-8	0	4
COC(=O)c1c(C)[nH]c(C(=O)/C=C/c2cccc(Cl)c2)c1C	356*	3	0	49
CC1=C(C(N)=O)C(c2cccnc2)n2nc(-c3cccc(Cl)c3)nc2N1 (centres undefined)	1	0	0	1
SMILES	HSF1 activator	TNF death inh	Hsp70 activator	L929 necroptosis
C/C(N)=C(/C#N)C(=O)CSc1nn(-c2ccc(Cl)cc2)c(=S)s1	99*	0	0	0
Fc1ccccc1Oc1nc(-c2ccncc2)nc2ccccc12	-3	1	x	4
COc1ccccc1CNC(=O)c1ccc(NS(=O)(=O)c2cccs2)cc1	64*	x	x	x
CCN(CCCNS(=O)(=O)c1ccc2c(c1)CCN2C(C)=O)c1cccc(C)c1	69*	-2	0	1
Oc1ccc(-c2cnc(-c3ccc(O)cc3)nc2)cc1	67*	x	x	x
CC(C)c1nc2sc(C(=O)O)c(N)c2c2c1CCCC2	-22	0	x	1
Fc1ccc(OCc2nc(-c3cccs3)no2)cc1	65*	5	0	3
O=C1c2ccccc2S(=O)(=O)N1CC1CC(c2ccc(Cl)cc2)=NO1 (centres undefined)	82*	2	0	x
COc1ccc(-c2csc3nc(-c4ccccc4OC)oc(=O)c23)cc1	91*	3	0	8
COC(=O)C1C(=O)C2=C(CC1C)NC(C)=C(C(=O)OCc1ccc(OC)cc1)C2c1ccc(C)o1 (centres undefined)	112*	-2	0	0
CN(C)c1cccc(C(=O)OC(C(=O)Nc2ccc([N+](=O)[O-])cc2Br)c2ccccc2)c1 (centres undefined)	-1	4	0	0
CCCn1cnc2cc(NCc3cccc(OC)c3)ccc21	51*	-1	0	0
COc1ccc(/C=C/C(=O)c2cc3c(cc2N)OCO3)cc1	17	-6	0	1
N/C(=N\OC(=O)C1CCCCC1)c1ccc(Cl)cc1	85*	x	x	x
Cn1nnc(-c2ccc(OCc3ccccc3F)cc2)n1	56*	-1	0	0
COc1ccc(S(=O)(=O)N2CCOCC2)cc1NC(=O)c1cccc(Cl)c1	0	x	x	x
O=C1CCC([N+](=O)[O-])C(c2ccc(Cl)cc2)N1 (centres undefined)	-17	-1	0	0
O=C(NCCOC(=O)c1c(F)cccc1Cl)c1c(F)cccc1Cl	-6	x	x	x
COc1nccnc1NS(=O)(=O)c1ccc(N)cc1	3	x	x	x
CC1=NN(c2ccc(C)cc2C)C(=O)C1C(c1ccccc1)C1C(=O)N(c2ccc(C)cc2C)N=C1C (centres undefined)	64*	-1	0	0
COc1ccccc1CNc1ccc([N+](=O)[O-])cc1C	55*	8	0	2
Cc1ccc(Oc2ccccc2NC(=O)C2=COCCO2)cc1	12	x	x	x
Cc1ccc(C(=O)CSc2nnnn2C(C)C)c(C)c1	54*	0	0	0
O=C(CNC(=O)C1CCCCC1)OCC(=O)c1ccc(Br)cc1	65*	x	x	x
CSC(=NC#N)N1CCN(c2ccc(Cl)cc2)CC1	56*	-5	0	0
SMILES	HSF1 activator	TNF death inh	Hsp70 activator	L929 necroptosis
CCOC(=O)C1(Cc2cccc(F)c2)CCN(Cc2cnn(CC)c2C)CC1	-1	1	0	-2
CC1CCN(CCCNC(=O)c2ccc(Cn3c(=S)[nH]c4ccc(Br)cc4c3=O)cc2)CC1	-8	-6	0	6
COc1cc(/C=N\NC(=O)C2CC3C=CC2C3)ccc1O (centres undefined)	-2	1	1	0
Cc1nn(-c2ccccn2)c2c1C(c1c(F)cccc1Cl)C1=C(N2)c2ccccc2C1=O (centres undefined)	-8	0	0	0
N#C/C(=C\C=C\c1ccccc1[N+](=O)[O-])c1nc(-c2ccc3c(c2)OCO3)cs1	39	-1	0	1
CCn1c(CNc2ccc(Cl)cc2)nnc1SCc1ccccc1	-4	3	0	0
COc1ccc(OC)c(CN2CCCC(CO)C2)c1 (centres undefined)	4	1	0	1
COc1ccc(OC)c(CN2CCN(C(=O)CCC(=O)c3cccs3)CC2)c1	-16	x	x	x

Assay outcomes: PubChem BioAssay, several laboratories
